# Laboratory results published in PubChem BioAssay (EPA / NIEHS).
# Values joined by “and” are separate entries in the source; they are usually repeats but may differ in a detail not shown here. Identical values can stand only once. Results filed as inconclusive are left out. Some structures have more than one record in an assay (separate samples or runs), and their calls can disagree. Active and inactive are the calls of the source. Rule for the calls: active = hit-call score of the fitted dose curve at least 0.9, where 1 is the maximum; inconclusive = response in the unintended direction; inactive = score below 0.9.
# What was measured:
# [1] = TOX21_p53_BLA_p2_viability: Viability Assessment in the Tox21 HCT-116 p53 Agonism Beta-lactamase Assay, Phase 2 (AID 2283591);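 note: actives lower the ATP signal meaning cytotoxicity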
# Outline: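 HCT-116 p53-bla cells (4000/well) rested 5 h at 37C, then received compounds in DMSO (217-fold dilution) for 16 h at 37C, 5% CO2. After the CCF4 read, CellTiter-Glo was added; ATP luminescence was read after 30 min at room temperature.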
# [2] = biological target: Cellular tumor antigen p53 (Homo sapiens) (UniProt P04637); test: TOX21_p53_BLA_p2_ratio: Tox21 HCT-116 p53 Agonism Beta-lactamase Assay, Ratio, Phase 2 (AID 2283592)
# Chain of Cellular tumor antigen p53 (Homo sapiens) (P04637 whole entry, looked up): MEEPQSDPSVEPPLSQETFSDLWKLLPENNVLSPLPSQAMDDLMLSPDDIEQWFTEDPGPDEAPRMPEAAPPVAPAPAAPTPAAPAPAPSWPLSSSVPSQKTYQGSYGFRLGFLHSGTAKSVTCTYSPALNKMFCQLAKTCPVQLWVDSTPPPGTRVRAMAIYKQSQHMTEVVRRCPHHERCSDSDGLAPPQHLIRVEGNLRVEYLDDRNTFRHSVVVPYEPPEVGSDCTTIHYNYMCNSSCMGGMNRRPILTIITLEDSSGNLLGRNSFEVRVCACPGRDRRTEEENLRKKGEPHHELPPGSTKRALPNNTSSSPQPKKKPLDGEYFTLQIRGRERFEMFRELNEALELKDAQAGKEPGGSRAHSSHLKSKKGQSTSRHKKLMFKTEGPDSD
# Outline: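 Readout: blue/green (460/530 nm) FRET emission ratio after 2 h CCF4-AM loading at room temperature, excitation 405 nm. HCT116 p53 bla cells, 16 h compound exposure at 37C, 5% CO2; agonist direction fitted against DMSO baseline.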
# [3] = TOX21_p53_BLA_p3_viability: Viability Assessment in the Tox21 HCT-116 p53 Agonism Beta-lactamase Assay, Phase 3 (AID 2283593);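 note: cells exposed to compound for 16 h before reading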
# Outline: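 HCT-116 cells (4000/well) rested 5 h at 37C, then got DMSO compounds by pin tool (217-fold dilution) for 16 h at 37C, 5% CO2. After the bla read, CellTiter-Glo was added and luminescence read at 30 min, room temperature.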
# [4] = biological target: Cellular tumor antigen p53 (Homo sapiens) (UniProt P04637); test: TOX21_p53_BLA_p3_ratio: Tox21 HCT-116 p53 Agonism Beta-lactamase Assay, Ratio, Phase 3 (AID 2283596)
# Outline: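 Cells were seeded at 4000/well, rested 5 h at 37C, then dosed with DMSO compound solutions (217-fold dilution) for 16 h. CCF4-AM substrate was loaded for 2 h at room temperature, and the 460/530 nm emission ratio was fitted for gain of signal versus DMSO.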
# [5] = biological target: Cellular tumor antigen p53 (Homo sapiens) (UniProt P04637); test: TOX21_p53_BLA_p5_ratio: Tox21 HCT-116 p53 Agonism Beta-lactamase Assay, Ratio, Phase 5 (AID 2283599)
# Outline: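 HCT-116 cells carrying a p53-inducible beta-lactamase reporter were seeded at 4000 cells/well and dosed after 5 h with compound in DMSO (217-fold dilution). After 16 h at 37C, CCF4-AM substrate was added for 2 h, and the 460/530 nm emission ratio was scored as gain-of-signal versus DMSO.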
# [6] = TOX21_p53_BLA_p5_viability: Viability Assessment in the Tox21 HCT-116 p53 Agonism Beta-lactamase Assay, Phase 5 (AID 2283600)
# Outline: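 ATP luminescence (CellTiter-Glo, 30 min, RT) served as the viability read-out, with loss of signal indicating cytotoxicity. Compounds in DMSO were pinned at a 217-fold dilution onto 4000 cells/well and incubated 16 h, 37C.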
# [7] = biological target: Cellular tumor antigen p53 (Homo sapiens) (UniProt P04637); test: TOX21_p53_BLA_p4_ratio: Tox21 HCT-116 p53 Agonism Beta-lactamase Assay, Ratio, Phase 4 (AID 2283601)
# Outline: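 HCT116 cells carrying an inducible beta-lactamase reporter were plated at 4000 cells/well, rested 5 h, then exposed to compounds in DMSO (217-fold dilution) for 16 h at 37C. CCF4-AM substrate was loaded 2 h at room temperature; 460/530 nm emission ratio scored gain-of-signal versus DMSO.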
# [8] = TOX21_p53_BLA_p4_viability: Viability Assessment in the Tox21 HCT-116 p53 Agonism Beta-lactamase Assay, Phase 4 (AID 2283597);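 note: hits lower the luminescence signal meaning cytotoxicity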
# Outline: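 ATP content by CellTiter-Glo luminescence, 30 min RT, read after the beta-lactamase ratio step. Cells: HCT116, 4000/well, compound added after 5 h, exposure 16 h at 37C. Signal loss = reduced viability.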
smiles,measurement,setting,value
CCCCCC1C(=O)CCC1CC(=O)OC (stereo not given),outcome,[1],inactive
same,outcome,[2],inactive
same,outcome,[3],inactive
same,outcome,[4],inactive
same,outcome,[5],inactive
same,outcome,[6],inactive
same,outcome,[7],inactive
CCCO[Si](OCCC)(OCCC)OCCC,outcome,[3],inactive
same,outcome,[8],inactive
same,outcome,[6],inactive
O=C(O)c1cc(C(=O)O)c(C(=O)O)cc1C(=O)O,outcome,[2],inactive
same,outcome,[4],inactive
same,outcome,[6],inactive
CCCCCCCCCO,outcome,[2],inactive
same,outcome,[3],inactive
same,outcome,[4],inactive
same,outcome,[8],inactive
same,outcome,[6],inactive
CCCCCCCC(=O)N(C)C,outcome,[2],inactive
same,outcome,[3],inactive
same,outcome,[8],inactive
same,outcome,[5],inactive
same,outcome,[7],inactive
c1ccc(-c2nn[nH]n2)cc1,outcome,[2],inactive
same,outcome,[3],inactive
same,outcome,[4],inactive
same,outcome,[5],inactive
same,outcome,[7],inactive
CC1=CC(=O)[C@H]2C[C@@H]1C2(C)C,outcome,[2],inactive
same,outcome,[3],inactive
same,outcome,[4],inactive
same,outcome,[8],inactive
same,outcome,[5],inactive
same,outcome,[6],inactive
CC(O)CNCC(C)O (stereo not given),outcome,[2],inactive
same,outcome,[3],inactive
same,outcome,[8],inactive
same,outcome,[5],inactive
N#CCCCC(C#N)CCC#N (stereo not given),outcome,[2],inactive
same,outcome,[3],inactive
same,outcome,[8],inactive
same,outcome,[5],inactive
C=COCC1CCC(COC=C)CC1 (stereo not given),outcome,[5],inactive
same,outcome,[6],inactive
CC(=O)c1cccnc1,outcome,[2],inactive
same,outcome,[8],inactive
same,outcome,[5],inactive
same,outcome,[7],inactive
CCCCC1CCCCC(=O)O1 (stereo not given),outcome,[3],inactive
same,outcome,[8],inactive
same,outcome,[5],inactive
same,outcome,[6],inactive
CCOC(=O)CC1(C)OCC(C)O1 (stereo not given),outcome,[2],inactive
same,outcome,[3],inactive
same,outcome,[5],inactive
CC/C=C\CCOC(C)OCC (stereo not given),outcome,[2],inactive
same,outcome,[4],inactive
same,outcome,[5],inactive
CCC(C)(CCCC(C)C)OC(C)=O (stereo not given),outcome,[2],inactive
same,outcome,[8],inactive
same,outcome,[5],inactive
same,outcome,[6],inactive
same,outcome,[7],inactive
C1=COCCC1,outcome,[2],inactive
same,outcome,[4],inactive
same,outcome,[6],inactive
same,outcome,[7],inactive
CC(C)COC(=O)c1ccccc1O,outcome,[2],inactive
same,outcome,[3],inactive
same,outcome,[4],inactive
same,outcome,[8],inactive
same,outcome,[5],inactive
same,outcome,[6],inactive
same,outcome,[7],inactive
CCCCCC1CCC(=O)O1 (stereo not given),outcome,[2],inactive
same,outcome,[4],inactive
same,outcome,[5],inactive
same,outcome,[7],inactive
CCCCN(CCO)CCO,outcome,[2],inactive
same,outcome,[3],inactive
same,outcome,[4],inactive
same,outcome,[6],inactive
CCOC(=O)CCCCCCCCC(=O)OCC,outcome,[2],inactive
same,outcome,[4],inactive
same,outcome,[5],inactive
same,outcome,[7],inactive
C[Si]1(C)N[Si](C)(C)N[Si](C)(C)N1,outcome,[2],inactive
same,outcome,[4],inactive
same,outcome,[8],inactive
same,outcome,[5],inactive
same,outcome,[7],inactive
Cc1cc(O)c2c(c1)C(=O)c1cc(O)cc(O)c1C2=O,AC50,[2],6.55 µM (active) and 13.2 µM (active)
same,outcome,[3],inactive
same,AC50,[4],12 µM (active) and 33.3 µM (active)
same,AC50,[5],11.9 µM (active)
same,outcome,[5],inactive
same,outcome,[6],inactive
same,outcome,[7],inactive
CC1(C)CC(N)CC(C)(CN)C1 (stereo not given),outcome,[2],inactive
same,outcome,[3],inactive
same,outcome,[4],inactive
same,outcome,[8],inactive
same,outcome,[5],inactive
same,outcome,[6],inactive
same,outcome,[7],inactive
CCC(C)C1CCCCC1=O (stereo not given),outcome,[2],inactive
same,outcome,[6],inactive
CC/C=C\CCOC(=O)C(C)C,outcome,[2],inactive
same,outcome,[3],inactive
same,outcome,[8],inactive
same,outcome,[5],inactive
CCCCCCCCCCCCS,outcome,[2],inactive
same,outcome,[3],inactive
same,outcome,[4],inactive
same,outcome,[8],inactive
same,outcome,[5],inactive
same,outcome,[6],inactive
same,outcome,[7],inactive
CCCCCCCOC(C)=O,outcome,[3],inactive
same,outcome,[8],inactive
same,outcome,[7],inactive
CC(C)(O)CCc1ccccc1,outcome,[2],inactive
same,outcome,[4],inactive
same,outcome,[5],inactive
CCCCC(CC)COC(=O)COc1ccc(Cl)cc1C (stereo not given),outcome,[2],inactive
same,outcome,[3],inactive
same,outcome,[4],inactive
same,outcome,[8],inactive
same,outcome,[6],inactive
CC(C)N1C(=O)c2ccccc2C1=O,outcome,[2],inactive
same,outcome,[5],inactive
same,outcome,[6],inactive
same,outcome,[7],inactive
Nc1ccn([C@H]2CC[C@@H](CO)O2)c(=O)n1,outcome,[2],inactive
same,outcome,[3],inactive
same,outcome,[4],inactive
same,outcome,[8],inactive
same,outcome,[5],inactive
same,outcome,[6],inactive
same,outcome,[7],inactive
CCCCCC#CC(=O)OC,outcome,[4],inactive
same,outcome,[5],inactive
same,outcome,[7],inactive
C=CCS(=O)(=O)O,outcome,[2],inactive
same,outcome,[3],inactive
same,outcome,[4],inactive
same,outcome,[5],inactive
same,outcome,[6],inactive
same,outcome,[7],inactive
[O-]/[N+](=N\O)c1ccccc1,outcome,[2],inactive
same,outcome,[3],inactive
same,outcome,[8],inactive
same,outcome,[5],inactive
same,outcome,[6],inactive
same,outcome,[7],inactive
CC(C)CCCC(C)(C)O,outcome,[3],inactive
same,outcome,[4],inactive
same,outcome,[5],inactive
same,outcome,[6],inactive
C=CC(=O)OCCCCCC,outcome,[3],inactive
same,outcome,[8],inactive
same,outcome,[5],inactive
C=CC(C)(CCC=C(C)C)OC(=O)CC (stereo not given),outcome,[2],inactive
same,outcome,[4],inactive
same,outcome,[5],inactive
same,outcome,[6],inactive
same,outcome,[7],inactive
CC1=CCC(C(C)C)=CC1,outcome,[3],inactive
same,outcome,[4],inactive
same,outcome,[7],inactive
CNC(=C[N+](=O)[O-])NCCSCc1ccc(CN(C)C)o1,outcome,[2],inactive
same,outcome,[3],inactive
same,outcome,[8],inactive
same,outcome,[6],inactive
same,outcome,[7],inactive
